Results as given in PubChem BioAssay (NCATS).
Results filed as inconclusive are left out. Where a call stands in place of a potency, no number is given. Calls of active or inactive are those of the source. Calls follow the shape of the dose curve; as a rule, active = well fitted inhibition curve with a large enough effect; inconclusive = small, poorly fitted or top-dose-only effect; inactive = flat fitted curve, though single readings scatter.

biological target: Ubiquitin carboxyl-terminal hydrolase 1 (Homo sapiens) (UniProt O94782); experiment: Inhibitors of USP1/UAF1: Pilot qHTS (AID 504865); conditions: purified USP1/UAF1, Ub-rhodamine cleavage fluorescence; series mostly up to 114 µM; also: nearly all actives have a fitted effect of over 35% in size
Sequence (O94782 whole entry, looked up): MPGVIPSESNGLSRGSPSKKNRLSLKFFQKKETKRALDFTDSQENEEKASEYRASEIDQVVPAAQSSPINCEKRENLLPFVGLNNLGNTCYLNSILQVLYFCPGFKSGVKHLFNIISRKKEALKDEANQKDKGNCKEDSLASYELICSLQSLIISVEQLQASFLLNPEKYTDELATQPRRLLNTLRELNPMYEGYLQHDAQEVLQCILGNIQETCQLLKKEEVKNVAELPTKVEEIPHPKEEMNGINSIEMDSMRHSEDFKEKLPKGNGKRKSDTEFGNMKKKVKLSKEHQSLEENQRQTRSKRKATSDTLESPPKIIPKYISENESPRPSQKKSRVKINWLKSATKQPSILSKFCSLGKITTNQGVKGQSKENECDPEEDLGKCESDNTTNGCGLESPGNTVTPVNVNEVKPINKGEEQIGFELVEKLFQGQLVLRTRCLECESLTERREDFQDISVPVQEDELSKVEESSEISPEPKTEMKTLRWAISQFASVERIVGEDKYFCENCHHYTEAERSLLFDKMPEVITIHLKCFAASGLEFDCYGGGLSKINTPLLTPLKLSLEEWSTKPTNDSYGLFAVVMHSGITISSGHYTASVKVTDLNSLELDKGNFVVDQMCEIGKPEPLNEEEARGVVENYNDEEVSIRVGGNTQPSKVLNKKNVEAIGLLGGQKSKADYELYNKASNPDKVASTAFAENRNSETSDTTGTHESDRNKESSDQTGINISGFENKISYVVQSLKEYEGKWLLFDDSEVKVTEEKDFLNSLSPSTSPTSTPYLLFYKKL
Outline: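 In 50mM HEPES pH 7.8 containing 0.5mM EDTA, 1mM TCEP, 0.1 mg/ml BSA and 0.01% Tween-20, 1nM USP1/UAF1 is exposed to compound for 15 min, then Ub-Rho (150nM final) is added and fluorescence is read over time.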
Potency is read from the fitted curve at half-maximal effect.

SMILES	Potency
CC(=O)N=c1sc(S(N)(=O)=O)nn1C	inactive
Cc1ncc(COP(=O)(O)O)c(CN)c1O	inactive
CCCC(=O)O	inactive
CN1C(=O)OC(C)(C)C1=O	inactive
O=C(OC1C[C@@H]2CC3C[C@H](C1)N2CC3=O)c1c[nH]c2ccccc12 (stereo partly drawn)	inactive
CNC(=O)c1c(I)c(C(=O)NCC(=O)Nc2c(I)c(C(=O)O)c(I)c(C(=O)NCCO)c2I)c(I)c(N(C)C(C)=O)c1I	inactive
NC(=O)[C@@H]1CCCN1C(=O)[C@H](Cc1cnc[nH]1)NC(=O)[C@@H]1CCC(=O)N1	inactive
CN[C@@H]1[C@H](O[C@H]2[C@H](O[C@H]3[C@H](O)[C@@H](O)[C@H](N=C(N)N)[C@@H](O)[C@@H]3N=C(N)N)O[C@@H](C)[C@]2(O)C=O)O[C@@H](CO)[C@H](O)[C@H]1O	inactive
c1ccc2c(c1)Sc1ccccc1N2CCN1CCCC1	inactive
O=C(CCCN1CCC(C(=O)c2ccc(F)cc2)CC1)c1ccc(F)cc1	inactive
CC1(C)S[C@@H]2[C@H](NC(=O)C3(N)CCCCC3)C(=O)N2[C@H]1C(=O)O	inactive
O=C1c2ccccc2C(=O)C1c1ccc(F)cc1	inactive
FC(F)(F)C(F)(F)C(F)(F)C(F)(F)C(F)(F)C(F)(F)F	inactive
Cc1cc(C(=O)NCCc2ccc(S(=O)(=O)NC(=O)NN3CCCCCC3)cc2)no1	inactive
CC[C@H]1OC(=O)[C@H](C)[C@@H](O[C@H]2C[C@@](C)(OC)[C@@H](O)[C@H](C)O2)C(C)[C@@H](O[C@@H]2O[C@H](C)C[C@H](N(C)C)[C@@H]2O)[C@](C)(OC)C[C@@H](C)C(=O)[C@H](C)[C@@H](O)[C@]1(C)O (stereo partly drawn)	inactive
O=C1c2ccccc2CN2C(=O)c3ccccc3CN12	inactive
CC(C)(CO)[C@@H](O)C(=O)NCCC(=O)NCCSSCCNC(=O)CCNC(=O)[C@H](O)C(C)(C)CO	inactive
O=P(O)(O)CP(=O)(O)O	inactive
CN(C)CCCSc1ccccc1NC(=O)/C=C/c1ccccc1	inactive
COc1cc2c(cc1OC)[C@@H](Cc1cc(OC)c(OC)c(OC)c1)[N+](C)(CCCOC(=O)CC/C=C/CCC(=O)OCCC[N+]1(C)CCc3cc(OC)c(OC)cc3[C@H]1Cc1cc(OC)c(OC)c(OC)c1)CC2 (stereo partly drawn)	inactive
CC(C)c1nc(N(C)S(C)(=O)=O)nc(-c2ccc(F)cc2)c1/C=C/C(O)CC(O)CC(=O)O (stereo not drawn)	inactive
CN(C)c1ccc(C(=C2C=CC(=[N+](C)C)C=C2)c2c(O)c(S(=O)(=O)[O-])cc3cc(S(=O)(=O)O)ccc23)cc1	56.2 µM (active)
NC(=O)CC[C@@H]1NC(=O)[C@H](Cc2ccccc2)NC(=O)[C@H](Cc2ccc(O)cc2)NC(=O)[C@@H](N)CSSC[C@@H](C(=O)N2CCC[C@H]2C(=O)N[C@@H](CCCN=C(N)N)C(=O)NCC(N)=O)NC(=O)[C@H](CC(N)=O)NC1=O	inactive
